Only some compounds are listed: those with a hit (about 6.9% of all), similar ones and a draw of the others.
Mdm2 MdmX PPI: inhibitors of human Mdm2/MdmX interaction | hit rate 3% among 330,000 | AID 485346 | O15151+Q00987 | SaOS-2 split-luciferase Mdm2/MdmX complementation, luminescence | inhibition, % at 8 µM;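 active = inhibition of at least 50% at 8 µM in the primary screen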
Target sequence (O15151 whole entry, looked up): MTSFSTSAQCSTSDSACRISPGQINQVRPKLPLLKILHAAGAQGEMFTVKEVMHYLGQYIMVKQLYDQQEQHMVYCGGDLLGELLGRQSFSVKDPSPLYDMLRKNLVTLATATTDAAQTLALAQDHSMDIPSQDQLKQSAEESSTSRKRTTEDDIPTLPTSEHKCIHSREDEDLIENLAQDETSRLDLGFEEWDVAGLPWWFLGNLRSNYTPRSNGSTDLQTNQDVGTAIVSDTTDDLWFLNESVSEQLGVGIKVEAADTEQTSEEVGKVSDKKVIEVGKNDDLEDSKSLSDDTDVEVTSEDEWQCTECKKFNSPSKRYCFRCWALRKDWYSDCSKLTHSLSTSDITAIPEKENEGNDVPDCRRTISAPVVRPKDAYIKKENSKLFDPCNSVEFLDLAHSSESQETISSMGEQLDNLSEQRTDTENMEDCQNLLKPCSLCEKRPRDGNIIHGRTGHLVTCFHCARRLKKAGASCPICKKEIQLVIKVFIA
Target sequence (Q00987 whole entry, looked up): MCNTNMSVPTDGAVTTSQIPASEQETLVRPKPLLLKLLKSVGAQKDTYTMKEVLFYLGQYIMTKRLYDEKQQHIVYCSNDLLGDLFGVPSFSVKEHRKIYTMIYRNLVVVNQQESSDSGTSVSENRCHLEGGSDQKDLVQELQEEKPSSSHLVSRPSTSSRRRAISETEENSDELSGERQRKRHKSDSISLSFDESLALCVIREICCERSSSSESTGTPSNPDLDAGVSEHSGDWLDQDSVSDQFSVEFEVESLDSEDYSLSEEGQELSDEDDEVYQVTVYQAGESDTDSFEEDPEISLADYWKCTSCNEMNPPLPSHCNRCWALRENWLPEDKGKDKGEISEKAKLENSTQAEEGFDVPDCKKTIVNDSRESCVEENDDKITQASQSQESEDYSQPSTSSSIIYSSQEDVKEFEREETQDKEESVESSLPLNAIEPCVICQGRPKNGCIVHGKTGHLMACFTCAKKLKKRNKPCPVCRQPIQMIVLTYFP
MPTP block: inhibitors of mitochondrial permeability transition pore. isolated mouse mitochondria, Ca2+ swelling absorbance, 30 min. inhibition, % at 10 µM. hit rate 1.4% among 360,000. AID 602449;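 active = inhibition of 50% or more, scaled per plate between neutral and stimulator controls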
CSC inhib: cancer stem cell inhibition | cancer stem cell-like cells viability, luminescence | inhibition, % at 7.5 µM | hit rate 1.1% among 300,000 | AID 2717; in the data active = inhibition above about 75%; tested in HMLE shEcad cells
SKKanGAS inh: inhibitors of SKKanGAS S. pyogenes growth in kanamycin (SK-promoter or general growth effect); BacTiter-Glo, 6 h; inhibition, % at 7.5 µM; hit rate 1.3% among 300,000; AID 1662;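 active = mean replicate score, as percent of positive control median, at least 50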;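 also: strain carries kanamycin resistance gene driven by streptokinase promoter and grows in 40 µg/ml kanamycin; loss of luminescence reflects streptokinase promoter inhibition or plain growth inhibition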
Beta apoptosis: blocks beta cell apoptosis | INS-1E cytokine-induced death, ATP luminescence, 48 h; percent of positive-control rescue, neutral wells zero | protection from apoptosis, % (test concentration not listed) | hit rate 0.8% among 300,000 | AID 435005;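 active = Every replicate reaches about 75%, or at least half do and their mean reaches it too, limit read from the data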;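 also: higher means more ATP so stronger rescue from cytokine killing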
NR3A LBD binder: modulates the human NR3A ligand-binding domain; NR3A LBD differential scanning fluorimetry, Tm shift; 0% = protein alone, 100% = glycine-bound protein; Tm shift relative to glycine control, % at 25 µM; hit rate 2.5% among 340,000; AID 1259313;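 active = melting temperature shift of at least 10% of the positive control shift, at one fixed dose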
Mdm2-MdmX conf: confirmation of human Mdm2/MdmX interaction inhibitors; inhibition, % at 8 µM; shares compounds with Mdm2 MdmX PPI; Mdm2-MdmX binding, luminescent assay; hit rate 55% among 10,000; in the data active = inhibition above about 40%
FLuc counter: inhibits full-length luciferase, flagging false Mdm2/MdmX hits | inhibition, % at 8 µM | shares compounds with Mdm2 MdmX PPI | SaOS-2 full-length luciferase counterscreen, luminescence | hit rate 77% among 6,200;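 active = mean inhibition at 8 µM reaching about 37%, which flags the compound as non-specific, limit read from the data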;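 also: p53-null SaOS-2 cells with luciferase driven by a doxycycline-inducible promoter; compound on cells about two nights before reading with doxycycline added after day one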
Of the large screens only hits and unclear results are named; the others gave an inactive call (follow-up assays come after a bar, where shown).

CC(Oc1ccc(Br)cc1)C(=O)Nc1ccncc1 (centres undefined)	none
Cc1nc2scc(-c3ccccc3)c2c(=O)n1N	none (no result: CSC inhib)
COc1ccccc1/C=C1\SC(=S)N(CCC(=O)N2CCCCC2CCO)C1=O (centres undefined)	none
CC(C)(C)NCCOCCOc1ccc(Cl)cc1C(C)(C)C	none
COc1cc(-c2nnc(SCC(=O)Nc3ccc(C(=O)O)cc3)o2)cc(OC)c1OC	none (no result: SKKanGAS inh)
CCOC(=O)N1CCC(Nc2c(Nc3ccc(F)cc3)c(=O)c2=O)CC1	none
CSc1ccccc1NC(=O)Cc1ccccc1	none
CCC(C)NC(=O)CCc1c(C)nc2c(c(C)nn2-c2ccccc2)c1C (centres undefined)	none
CNC(=O)c1c(NC(=O)CCS(=O)(=O)c2ccc(C)cc2)sc2c1CCN(C(=O)OC)C2	none (no result: Beta apoptosis)
Cc1ccc(NC(=S)N(C)C(c2ccccc2)c2ccccc2)cc1C	Mdm2 MdmX PPI 59 | Mdm2-MdmX conf inactive
Cc1ccc(Nc2nc(N)nc(CCl)n2)c(C)c1	Mdm2 MdmX PPI 95 | Mdm2-MdmX conf 100 | FLuc counter 53
COc1cc(C(=O)NCc2nnc(SCC(=O)NCc3ccco3)o2)cc(OC)c1OC	none
CNCc1ccccc1Sc1cc(O)ccc1O	Mdm2 MdmX PPI 90.9 (no result: CSC inhib, SKKanGAS inh) | Mdm2-MdmX conf inactive
COC(=O)[C@@H]1CC[C@H](C)[C@@H](c2ccc(C)cc2)N1C(=O)c1ccc(/C=N/O[C@@H](C)c2cn([C@H](CO)Cc3ccccc3)nn2)cc1	Mdm2 MdmX PPI 87.7 (no result: MPTP block, NR3A LBD binder) | Mdm2-MdmX conf 65.7 | FLuc counter 50.7
O=S(=O)(c1ccc(Br)cc1)c1cnc2ccccc2n1	Mdm2 MdmX PPI 50 | Mdm2-MdmX conf inactive
Cc1ccc(C23CC4CC(CC(C(N)=O)(C4)C2)C3)cc1	none
N=c1n(CCN2CCCC2)c2ccccc2n1CC(O)c1ccc(Cl)c(Cl)c1 (centres undefined)	Mdm2 MdmX PPI 96 | Mdm2-MdmX conf 99 | FLuc counter 104
CC(=O)Nc1ccc(C(=O)N2CCCC(c3cc(C(=O)Nc4ccccc4)no3)C2)cc1 (centres undefined)	none (no result: Mdm2 MdmX PPI, CSC inhib, SKKanGAS inh, Beta apoptosis, NR3A LBD binder)
COc1cc(OC)cc(-c2sc3ccc(OC)cc3c2-c2ccc(OCCN3CCCCC3)cc2)c1	Mdm2 MdmX PPI 62.7 (no result: CSC inhib, SKKanGAS inh, Beta apoptosis) | Mdm2-MdmX conf inactive
O=C(CC(C(=O)O)P(=O)(c1ccccc1)c1ccccc1)c1ccccc1 (centres undefined)	none
COc1ccccc1N1CCN(C(=O)c2cc3c(=O)n4cccc(C)c4nc3s2)CC1	none
N#Cc1ccccc1OCC(=O)OCC(=O)NC1CCCC1	none (no result: SKKanGAS inh)
COC(=O)c1ccc(NC(=O)CCN2C(=O)C3C4CCC(C4)C3C2=O)cc1 (centres undefined)	none
O=C1CC(c2ccc3c(c2)OCO3)Sc2nc3ccccc3n21 (centres undefined)	Mdm2 MdmX PPI 54 | Mdm2-MdmX conf 67 | FLuc counter 169
C/C(=N\NC(=O)c1nnn(-c2nonc2N)c1CN1CCCCC1)c1ccccc1O	Mdm2 MdmX PPI 51.3, CSC inhib 81.4 | Mdm2-MdmX conf 47.0 | FLuc counter 43.7
COc1cccc(/C(O)=C/c2nc3ccc(C(=O)NCCc4cccc(C)c4)cc3[nH]c2=O)c1	Mdm2 MdmX PPI 65 | Mdm2-MdmX conf inactive
Cc1noc(C)c1S(=O)(=O)N(C)C[C@H]1Oc2c(NC(=O)Nc3ccccc3)cccc2C(=O)N([C@H](C)CO)C[C@@H]1C	none (no result: SKKanGAS inh)
Cc1ccccc1S(=O)(=O)NCc1ccc(N2CCN(C)CC2)cc1	none
CC1(C)Cc2c(ccc3ccccc23)C(=O)N1	Mdm2 MdmX PPI 52.1 (no result: Beta apoptosis) | Mdm2-MdmX conf 54.1 | FLuc counter 54.8
COc1ccccc1C(=O)N(C)c1nnc(-c2ccccc2)s1	none
CCCNC(=O)c1ccc(N2CCC3(CC2)CC(c2cccc(Br)c2)=NO3)c(NC(=O)c2ccc(Cl)c([N+](=O)[O-])c2)c1	Mdm2 MdmX PPI 61 | Mdm2-MdmX conf inactive
CN1C(=O)/C(=C/c2ccc(OCc3cccc(F)c3)cc2)NC1=S	none
COc1ccc(-c2csc(/C(C#N)=C\c3ccc(OC)c([N+](=O)[O-])c3)n2)cc1	Mdm2 MdmX PPI 53.7, NR3A LBD binder 32.6 | Mdm2-MdmX conf inactive
COc1cc(-c2nc(C(=O)NC3CCN(Cc4ccccc4)CC3)cc3c2[nH]c2ccccc23)cc(OC)c1OC	Mdm2 MdmX PPI 79 | Mdm2-MdmX conf 56 | FLuc counter 50
COc1ccc(-c2nn(-c3ccccc3)cc2/C=C/C(=O)N2CCN(c3ccccn3)CC2)cc1	Mdm2 MdmX PPI 58.6, SKKanGAS inh 60.1 | Mdm2-MdmX conf inactive
Cc1ccc(-c2nn(-c3ccccc3)cc2/C=C/C(=O)Nc2nccs2)cc1	Mdm2 MdmX PPI 72.3, NR3A LBD binder 24.3 | Mdm2-MdmX conf 42.8 | FLuc counter 37.4
C[C@@H]1CN([C@H](C)CO)C(=O)CCCn2cc(nn2)CO[C@H]1CN(C)S(=O)(=O)c1ccccc1C#N	none (no result: Mdm2 MdmX PPI, CSC inhib, SKKanGAS inh, Beta apoptosis, NR3A LBD binder)
ClC1=C(Cl)C(Cl)=C(Cl)C1=C/C=C/c1ccccc1	Mdm2 MdmX PPI 100, CSC inhib 103, Beta apoptosis 116 | Mdm2-MdmX conf 99 | FLuc counter inactive
CC(=O)Oc1ccc(N2C(=O)c3cccc4c([N+](=O)[O-])ccc(c34)C2=O)cc1	Mdm2 MdmX PPI 70.0 (no result: Beta apoptosis) | Mdm2-MdmX conf inactive
CCN(CC(=O)N1CCC(C)CC1)S(=O)(=O)c1ccc(C)cc1	none
O=C(NCc1ccco1)C1CCCN1C(=O)Nc1ccc(Cl)cc1 (centres undefined)	none
COc1nc(-c2cccs2)cc(-c2ccc(C)cc2)c1C#N	Mdm2 MdmX PPI 52 | Mdm2-MdmX conf 55 | FLuc counter 67
Cc1[nH]c2ccccc2c1/C=N/Nc1nc(N2CCCCC2)nc(N2CCCCC2)n1	none
O=C(c1cnc(Cl)c(Cl)c1)N1CCN(S(=O)(=O)c2ccc3ccccc3c2)CC1	none (no result: CSC inhib, SKKanGAS inh, Beta apoptosis)
COc1cc2[nH]c(=O)n(CCCCCC(=O)N3CC=C(c4ccccc4)CC3)c(=O)c2cc1OC	Mdm2 MdmX PPI 59.1 | Mdm2-MdmX conf inactive
COCCC(=O)N1CCC(Oc2ccc(C(=O)NC(C)CCn3cccn3)cc2)CC1 (centres undefined)	none
COc1ccc(CCNc2ccc(C(=O)O)cc2[N+](=O)[O-])cc1OC	none
CC1(C)c2ssc(=S)c2-c2ccccc2N1C(=O)CSC1=NCCS1	Mdm2 MdmX PPI 52 | Mdm2-MdmX conf inactive
COc1cc(OC)c(N(C)S(=O)(=O)c2cccc(C(=O)Nc3nccs3)c2)cc1Cl	none (no result: SKKanGAS inh)
CCOc1ccc(N2C(=O)S/C(=C\c3cc(OC)c(OC)c(OC)c3)C2=O)cc1	Mdm2 MdmX PPI 53 | Mdm2-MdmX conf inactive
NC(=O)c1cc([N+](=O)[O-])ccc1NCc1ccc(O)cc1	CSC inhib inconclusive (no result: SKKanGAS inh)
O=C(CN(Cc1ccccc1)S(=O)(=O)c1ccccc1)N/N=C/c1ccccc1C(=O)O	none
O=C(Nc1nc(-c2ccc(F)c(F)c2)cs1)Nc1ccc(F)cc1F	Mdm2 MdmX PPI 83 | Mdm2-MdmX conf 62 | FLuc counter inactive
